In the library only some 3.8% were active in any assay of this set; here they are far more common.
PAFAH1B2 inh – PAFAH1B2 enzyme inhibitors, primary screen, biochemical, fluorescence polarization, human; 340,000 compounds, 1.2% hits; recombinant PAFAH1B2, FP-rhodamine activity probe; inhibition, % at 3.39 µM;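 active = inhibition above the mean of all tested compounds plus 3 SD, cut at about 24% in these data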;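 note: 0% = enzyme with DMSO and 100% = wells lacking PAFAH1B2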
PAFAH1B3 FP inh – PAFAH1B3 enzyme inhibitors, primary screen, biochemical, fluorescence polarization, human. AID 492972, 2010. 340,000 compounds, 0.28% hits. inhibition, % at 3.39 µM. Platelet-activating factor acetylhydrolase IB subunit alpha1 (Homo sapiens), Q15102. recombinant PAFAH1B3, FP-rhodamine probe;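 active = inhibition above the screen-wide average of all tested compounds plus 3 SD, cut at about 25% in these data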;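 note: 0% = enzyme with DMSO only and 100% = wells lacking PAFAH1B3 protein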
Target sequence (Q15102 whole entry, looked up): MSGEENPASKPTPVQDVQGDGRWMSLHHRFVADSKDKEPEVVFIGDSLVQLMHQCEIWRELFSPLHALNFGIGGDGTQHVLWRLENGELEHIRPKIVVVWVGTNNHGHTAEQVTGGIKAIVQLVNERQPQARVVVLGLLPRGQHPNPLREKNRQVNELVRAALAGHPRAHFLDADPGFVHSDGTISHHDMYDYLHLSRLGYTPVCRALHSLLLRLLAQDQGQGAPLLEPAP
Pemphigus Ab inh – inhibitors of pemphigus antibody binding to DSG3, primary screen, biochemical, bead-based, flow cytometry, scFv-GFP. Desmoglein-3 (Homo sapiens), P32926. DSG3-coupled beads, scFv-anti-DSG3-GFP binding; active compounds read low. binding (percent of control), % at 10 µM. 310,000 compounds, 0.48% hits. AID 588358, 2011;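 active = binding more than 3 SD below its plate's average and above zero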;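 note: hits lower antibody fragment binding to DSG3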
pPAFAH FP inh – pPAFAH enzyme inhibitors, primary screen, biochemical, fluorescence polarization, human; 330,000 compounds, 1.5% hits; recombinant pPAFAH, FP-rhodamine probe fluorescence polarization; inhibition, % at 3.39 µM; Platelet-activating factor acetylhydrolase (Homo sapiens), Q13093;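 active = inhibition above the mean inhibition across the screen plus 3 SD, cut at about 25% in these data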;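 note: inhibitors block binding of the rhodamine activity-based probe so polarization drops; 0% = enzyme with DMSO and 100% = wells lacking pPAFAH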
M18AAP inhibitor – PfM18AAP inhibitors, malaria aminopeptidase, primary screen, biochemical, QFRET, recombinant enzyme | M18 aspartyl aminopeptidase (Plasmodium falciparum 3D7) | H-Glu-NHMec fluorogenic cleavage | inhibition, % at 7.35 µM | 290,000 compounds, 1.2% hits | AID 1822, 2009;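 active = inhibition above the campaign mean inhibition over all tested compounds plus 3 SD, cut at about 28% in these data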;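 note: 0% = plate median of test compound wells and 100% = 2 mM ZnCl2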
PAFAH2 inh – PAFAH2 enzyme inhibitors, primary screen, biochemical, fluorescence polarization, human; Platelet-activating factor acetylhydrolase 2, cytoplasmic (Homo sapiens), Q99487; recombinant PAFAH2, FP-rhodamine activity probe; inhibition, % at 3.39 µM; 340,000 compounds, 0.99% hits; AID 492956, 2010;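 active = inhibition above the mean over all tested compounds plus 3 SD, cut at about 30% in these data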;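 note: inhibitors block probe labeling of enzyme so polarization drops; 0% = enzyme with DMSO and 100% = wells lacking PAFAH2 protein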
An asterisk follows results filed as active; nt = not tested or not shown.

SMILES	PAFAH1B2 inh	PAFAH1B3 FP inh	Pemphigus Ab inh	pPAFAH FP inh	M18AAP inhibitor	PAFAH2 inh
O=C(C1CCCCC1)N1C[C@@H](O)[C@H](n2cc(C3CC3)nn2)C[C@@H]1c1ccccc1	nt	nt	102	nt	nt	nt
O=c1[nH]c2cc(Cl)ccc2c(O)c1-c1cccc(Oc2ccccc2)c1	32*	4	98	-5	nt	9
COc1ccc2nc(NC(=O)CSc3nnc(N)s3)sc2c1	-11	-24	80	-3	-14	-16
COc1ccc(-c2csc(/C(C#N)=C\c3ccc(O)c([N+](=O)[O-])c3)n2)cc1OC	2	6	81	12	-2	8
O=Cc1ccc(C(=O)OCC(=O)Nc2ccc(F)cc2F)cc1	2	3	95	8	-9	47*
Cc1cc(C)n(-c2ccc(C(=O)OCC(=O)Nc3ccc([N+](=O)[O-])cc3)cc2)n1	4	14	104	25*	-12	26
O=C(O)c1cccc2c1-c1ccccc1/C2=N\Nc1ccccc1	9	0	100	19	8	22
CCOC(=O)C1C(=O)CC(=O)C(C(=O)OCC)C1c1ccc(O)cc1 (stereo unspecified)	nt	nt	102	nt	nt	nt
COc1cccc(Nc2nc(C)cc(C)c2C#N)c1	2	5	106	2	2	3
CCCCC1=CC2=CC(=O)C(C)(OC(=O)CCC(=O)OC)C(=O)C2=CO1 (stereo unspecified)	nt	nt	nt	39*	nt	nt
CCOC(=O)NC(=O)CSc1nnnn1-c1ccccc1	3	1	98	-2	5	7
C=CCn1c(-c2csc(-c3ccccc3)n2)n[nH]c1=S	-2	2	102	6	4	-3
COC(=O)CCCC1=CC2=CC(=O)C(C)(OC(=O)c3cccs3)C(=O)C2=CN1c1ccccc1 (stereo unspecified)	6	5	101	11	nt	3
CC(C)c1ccc(NC(=O)C2CCCCC2C(=O)O)cc1 (stereo unspecified)	-2	4	105	1	-12	-3
Cc1nc2ccc(NC(=O)N3CCCCC3)cc2nc1C	1	1	106	2	-7	0
CCCCC[C@@H]1C=C(C(=O)O)[C@H](c2ccc(Br)cc2)N1S(=O)(=O)c1ccc(C)cc1	27*	0	106	4	nt	4
O=C(OCc1c(-c2ccccc2)ncc2ccccc12)c1ccco1	5	6	108	32*	nt	2
CC1CCN(S(=O)(=O)c2cnc(Cl)c(Br)c2)CC1	26*	-3	101	1	-9	-2
Brc1ccc(CSc2nnc(-c3cnccn3)n2Cc2ccco2)cc1	30*	1	104	8	-21	-2
O=S(=O)(O)c1cc2oc(-c3ccccc3)nc2c2ccccc12	-2	5	102	5	nt	7
Cc1cccc(NNC(=S)Nc2c(C)cccc2C)c1	7	2	96	8	30*	-1
CCOC(=O)N1CCC(NC(=O)c2cc3c(-c4ccc(Cl)cc4)nn(C)c3s2)CC1	1	4	91*	-1	-6	-5
C=CCn1c(-c2cccn(Cc3ccc(Cl)cc3)c2=O)n[nH]c1=S	33*	4	103	4	7	0
CCOC(=O)C1c2cccc(O)c2CCN1C(C)=O (stereo unspecified)	nt	nt	99	nt	nt	nt
CC(=O)Nc1ccc(Nc2nc3ccccc3n3cnnc23)cc1	5	11	94	8	-5	11
CCc1ccc(N2CC(C(=O)N3CCN(c4ccc([N+](=O)[O-])cc4)CC3)CC2=O)cc1 (stereo unspecified)	nt	nt	98	nt	nt	nt
Cc1ccc(/C=C2\SC(=S)N(CC3CCCO3)C2=O)o1 (stereo unspecified)	-2	-1	nt	18	18	4
